Screening data (PubChem BioAssay)
Fluor 339 460 = intrinsic fluorescence of library compounds, ex339/em460 – biochemical, MLSMR library, data from DPM-DC assay, artefact control, profiling panel | compound autofluorescence, ex339/em460 nm, NADH buffer; hits give high values; 1 = no-compound wells, NADH background | fluorescence fold increase at 10 µM | 65,000 tested, 5.5% active | AID 709;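 active = at 10 µM, mean starting fluorescence two-fold or more over control wells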;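 note: signal is the first read of a kinetic run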
Spn PMK inh = S. pneumoniae PMK inhibition | purified PMK, PK/LDH-coupled NADH absorbance 340 nm | AID 539 | inhibition, % at 10 µM | 65,000 tested, 0.49% active;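 active = top-ranked compounds by inhibition in the single 10 µM screen, taking a fixed number of the strongest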;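 note: 0% = full reaction with DMSO carrier and 100% = background rate without enzyme reaction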
DPM-DC inhibit = inhibitors of Streptococcus pneumoniae diphosphomevalonate decarboxylase | purified DPM-DC, PK/LDH coupled NADH fluorescence | calls only at 10 µM | 65,000 tested, 0.49% active;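 active = the 320 compounds with the highest percent inhibition in the single-dose primary screen, excluding strongly autofluorescent ones, cut at about 32% in these data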;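 note: kinetic rate of NADH fluorescence loss reporting ADP formed by the decarboxylase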
NADH enzymes = inhibitors of enzymes used to reach an NAD/NADH endpoint; coupled PK/LDH NADH assays, four targets; IC50, µM (series often up to 10 µM), inactives show at the highest dose inhibition; 65,000 tested, 0.02% active; AID 774;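 active = single-dose screening hits from any of four coupled enzyme assays that gave an IC50 when retested across doses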;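 note: the DPM-DC format reads NADH fluorescence rather than 340 nm absorbance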
Spn MK inh = blocks S. pneumoniae mevalonate kinase; AID 555; 65,000 tested, 0.48% active; purified MK, PK/LDH-coupled NADH absorbance 340 nm; inhibition, % at 10 µM;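 active = ranked among the strongest by inhibition in the single 10 µM screen, a fixed top-ranked set picked for dose follow-up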
A340 absorber = absorbance at 340 nm | compound absorbance at 340 nm, fold over control | fold change at 10 µM | 65,000 tested, under 10 active;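 active = at 10 µM dose, initial 340 nm absorbance at least 2 fold that of control wells; inactive = change under 2 fold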;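 note: initial absorbance extrapolated from kinetic A340 decline of NADH oxidation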
* marks the source's active call; other numbers are inactive results; i = inactive; . = no result given; + = active, no number. Most compounds without a hit are left out; they make up all but 6.5% or so of the library.

SMILES	Fluor 339 460	Spn PMK inh	DPM-DC inhibit	NADH enzymes	Spn MK inh	A340 absorber
CCCC12CN3CC(CCC)(CN(C1)C3C(O)C(O)C(O)CO)C2=O (configuration not stated)	1	12	i	5%	3	1
CCc1nnc(NC(=O)CSc2nnc(Cc3cccn3C)n2C)s1	1	28*	i	13%	9	1
CC1(C(=O)O)CCC(C(=O)Nc2ccc(S(N)(=O)=O)cc2)C1(C)C (configuration not stated)	1.1	0	i	2%	4	1
OCC#CCSc1nnc(-c2ccncc2)o1	1.1	12	i	8%	11	1
CC(=O)Nc1sc2c(c1C#N)CCCCC2	1	15	i	3%	10	0.99
CN(C)c1nc2ccc(OCCN3CCCCC3)cc2s1	1.1	12	i	6%	6	1
COc1ccc(-c2nnc(-c3ccc(N(C)C)cc3)o2)cc1	2.1*	1	.	1%	0	1.1
CC(C)c1nc(N2CCOCC2)c(C#N)c2c1CCCC2	2.1*	1	.	6%	10	1
COC(=O)C1=CN(C)C=C(C(=O)OC)C1c1ccsc1	2.2*	10	.	8%	5	1
COC(=O)c1ccc(C2CC(=O)NC3=C2C(=O)CCC3)cc1 (configuration not stated)	1.1	14	i	7%	6	0.99
O=C(Nc1cccc(F)c1)c1ccc2c(c1)OCO2	1.1	8	i	4%	18	1
Cc1cc(-c2ccco2)n2c(nc3ccccc32)c1C#N	1.1	6	i	4%	7	1.1
COc1ccc2c(c1OC)CN(C)CCc1cc3c(cc1C(O)C2)OCO3 (configuration not stated)	1.1	25*	i	12%	12	0.99
Brc1ccc(-c2nc3ccccc3s2)s1	2.2*	8	i	3%	0	1.1
CC(=O)NC1N=C(C)N(c2ccccc2)C1=O (configuration not stated)	1.1	28*	i	9%	0	1.1
O=C(CSc1nc2ccccc2[nH]1)N1CCN(c2ccc(F)cc2)CC1	1.1	5	i	5%	11	1
CCC(C)(C)NC(=O)C(c1ccccc1F)N(Cc1ccco1)C(=O)c1csnn1 (configuration not stated)	1.1	38*	i	13%	0	1.1
CCOC(=O)c1ccc2ncc(C(=O)OCC)c(NCc3ccco3)c2c1	3.8*	10	.	12%	13	1.1
CCCCC(=O)Nc1cccc(-c2nc3ncccc3o2)c1	2.3*	14	i	17%	11	1
O=C(Nc1cccc2nsnc12)c1ccc2c(c1)OCCO2	1.8	10	i	10%	7	0.99
CCC(C)C(=O)Nc1nnc(-c2cccs2)s1 (configuration not stated)	2.6*	15	i	10%	0	1.1
COc1ccccc1-c1nc(C#N)c(N2CCN(c3ccccc3)CC2)o1	1.7	14	i	4%	14	1
CCOc1ccc(CNC(=O)C2CCN(S(=O)(=O)N3CCCC3)CC2)cc1OC	1.1	26*	i	9%	0	1
CC(=O)N1CCc2cc(C(=O)CN3CCCCC3)ccc21	1.1	1	i	1%	2	1.1
COc1cccc(C(=O)N(Cc2cc3cc(C)ccc3[nH]c2=O)CC2CCCO2)c1 (configuration not stated)	1.8	9	i	7%	7	1.1
SMILES	Fluor 339 460	Spn PMK inh	DPM-DC inhibit	NADH enzymes	Spn MK inh	A340 absorber
Cc1cc(C(=O)N2CCN(Cc3ccc4c(c3)OCO4)CC2)cs1	1.1	1	i	3%	9	1
COc1cc(CN2CCC(C(=O)NC3CCCC3)CC2)ccc1O	2*	7	.	3%	5	1
O=C(OCC(=O)N1CCN(C(=O)c2ccco2)CC1)c1cc(-c2ccccc2)nc2ccccc12	1.6	10	i	5%	1	1
Cc1ccc(OCc2nc(C#N)c(NCCCn3ccnc3)o2)cc1	0.96	16	i	9%	7	0.99
COc1ccc(CC(NC(C)=O)C(=O)N2CCN(C(=O)Nc3ccc(Cl)cc3)CC2)cc1OC (configuration not stated)	1.1	3	i	2%	2	1
CCCOc1ccc(N2C(=O)CC(N3CCC(c4nncn4CC)CC3)C2=O)cc1 (configuration not stated)	1.1	6	i	5%	10	1
CCN1CCN(Cc2nc3c(c(=O)n(C)c(=O)n3C)n2Cc2ccc(Cl)cc2Cl)CC1	1	6	i	2%	0	1
COc1ccc(CCNC(=O)c2nnn(-c3ccc4c(c3)OCCO4)c2N)cc1OC	1	5	i	3%	3	0.99
CCOC(=O)CSc1nc(C)c2cc(OC)ccc2n1	3.7*	0	.	0%	0	1.1
CCOC(=O)N1CCN(C(=O)Nc2ccc3nc(C)c(C)nc3c2)CC1	2.2*	5	.	7%	8	1.1
CCCn1c(SCC(N)=O)nc2c(c1=O)C1(CCCC1)Cc1ccccc1-2	1.1	11	i	4%	0	1
Cc1cc(NC(=O)COC(=O)C(Nc2ccc(C(F)(F)F)cc2Cl)C(C)C)no1 (configuration not stated)	1.1	6	i	5%	8	0.99
Nc1c(S(=O)(=O)c2ccccc2)c2nc3ccccc3nc2n1Cc1ccco1	2.2*	7	.	8%	8	1.1
CCOc1cc2[nH]c(=O)n(Cc3ccc(C(=O)NCCOC)cc3)c(=O)c2cc1OCC	0.92	12	+	18%	8	1.1
COCCNC(=O)c1c(N)n(/N=C/c2cccs2)c2nc3ccccc3nc12	2.5*	0	.	2%	0	1.1
COc1ncnc2c1oc1nc(C(C)C)c3c(c12)CC(C)(C)OC3	1.1	5	i	2%	2	1.1
Cc1nc(Sc2nnnn2C)c2c3c(sc2n1)CCC3	2.1*	10	.	11%	11	1.1
CN(C(=O)c1cccc(C#N)c1)c1nnc(-c2ccncc2)s1	2.4*	13	i	12%	0	1
COc1ccccc1OCc1nc(C#N)c(N2CCC(C(N)=O)CC2)o1	1.1	9	i	5%	7	1
CCCOc1ccc(-c2nnc(-c3ccncc3)o2)cc1	2.4*	3	i	7%	2	1
O=C(C1CCC1)N1CCN(Cc2ccccc2)CC1	1.1	7	i	6%	11	0.94
Cc1cccn2c(=O)c3cc(C(=O)NCc4cccnc4)c(=N)n(C(C)C)c3nc12	3.7*	7	.	11%	15	1.1
